Hits are enriched below; roughly 8% of the tested compounds scored in any of these assays.
PostGolgi ctrl: growth inhibition of yeast control strain, primary screen, counter-screen for post-Golgi transport modulator project | AID 738, 2007 | 98,000 tested, 5% active | efflux-deficient yeast background strain, growth absorbance A615, 16 h | inhibition, % at 10 µM
PostGolgi yeast: phenotypic screen on post-Golgi transport, primary screen. post-Golgi transport phenotypic cell assay. 98,000 tested, 0.9% active. inhibition, % at 10 µM. AID 739, 2007;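 also: yeast cells grown in 1536-well plates; yeast grown about 18 h at 30C before absorbance read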
PTK2B oligo ant: antagonists of Pyk2 self-association, primary screen, Q293 cells, FERM NanoBiT luminescence, HTS | active compounds read low | Protein-tyrosine kinase 2-beta (Homo sapiens), Q14289 | 99,000 tested, 0.83% active | z-score (the deposit names both 25 µM and 10 µM) | AID 1347419, 2020;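 active = Z-score of -3 or lower, scaled per plate to the spread of control and sample wells; inactive = z-score above -3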;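 also: negative z-score means lost luminescence so less FERM oligomerization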
Cav32 inh: Cav3.2 calcium influx blockers – cell-based, Fluo-4 calcium fluorescence, FDSS, MLSMR library, primary screen | Voltage-dependent T-type calcium channel subunit alpha-1H (Homo sapiens), O95180 | Cav3.2-expressing cells; active compounds read low | B-score at 10 µM | 100,000 tested, 4% active;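 active = single-dose well whose peak fluorescence ratio is a statistical outlier from its plate by either plate-standardised score or position-corrected B-score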
* hit, by the source's call; nt = no result shown. Rule as the data show it, unless noted: active = inhibition above about 30%; inactive = the rest.

SMILES | PostGolgi ctrl | PostGolgi yeast | PTK2B oligo ant | Cav32 inh
CCO[C@@H]1OC(C(=O)NCc2ccccc2)=C[C@H](c2ccc(C(F)(F)F)cc2)[C@H]1CCCO | nt | nt | nt | -2.8
CC(C)NC(=O)c1ccc2c(=O)n(C3CCCC3)c(=S)[nH]c2c1 | -5 | 3 | 0.45 | -0.49
CC(=O)CSc1nc2ccccc2s1 | 26 | 4 | 0.01 | 1.3
CCOC(=O)c1nnc(-c2ccccc2)nc1NCc1ccc(Cl)cc1 | 39* | 15 | -2.6 | -1.8
Cc1cc(-c2cccc([N+](=O)[O-])c2)nc2ccc3ccccc3c12 | 5 | 11 | 0.03 | -0.074
COc1ccc(C2C3=C(CC(C)(C)CC3=O)Oc3ncn(Cc4ccccc4)c(=N)c32)cc1 (configuration not stated) | 11 | 2 | -3.7* | -0.83
CC(C)Oc1ccc(C(=O)N2CCCc3ccccc32)cc1 | 31* | -5 | -1.6 | -3.3
COc1ccc(-c2n[nH]c(C)c2-c2ccc(Cl)cc2)c(O)c1 | 77* | 13 | -1.1 | -1.4
CC(C)C(NS(=O)(=O)c1cccc2nsnc12)C(=O)Nc1nc2ccc(Cl)cc2s1 (configuration not stated) | 47* | -1 | nt | nt
O=c1c2ccccc2ncn1CCCSc1ccc(Cl)cc1 | 42* | 0 | 0.91 | -1.5
O=C(NCC1CCCO1)c1ccc(CS(=O)(=O)Cc2ccc(F)cc2)o1 (configuration not stated) | -1 | -6 | -0.33 | 0.44
COc1ccc(-c2[nH]ncc2/C=N\NS(=O)(=O)c2ccc(Cl)cc2)cc1 | 31* | 1 | -0.53 | -2
C=CCOC(=O)N1CCN(c2cccc(C(F)(F)F)c2)CC1 | 16 | -7 | -0.48 | -1.5
COc1ccc(OCCNS(=O)(=O)c2ccc3oc4ccccc4c3c2)cc1 | 17 | 2 | -0.67 | -0.4
CC(C)(C)c1cc(C(F)(F)F)nc(SCCCNC(=O)c2ccco2)n1 | 9 | -2 | -0.07 | -4.6*
N#Cc1c(Sc2ncc(C(F)(F)F)cc2Cl)nsc1C/C=N\OCc1ccccc1Br | 7 | -7 | -0.41 | -2.2
O=C1NC2(Nc3ccccc31)C(=O)Nc1ccccc12 (configuration not stated) | 14 | 44* | -1.3 | 0.44
N#CC(c1cccc(C(F)(F)F)c1)(c1ncc(C(F)(F)F)cc1Cl)N1CCOCC1 (configuration not stated) | 19 | -1 | 1.3 | -4.3*
CN(C)C(=O)COC(=O)/C=C/c1ccccc1[N+](=O)[O-] | 8 | -3 | 0.18 | -0.0078
CSC1=C(C#N)C(c2ccc(Cl)cc2)C2=C(CC(C)(C)CC2=O)N1 (configuration not stated) | nt | nt | -3.1* | -1.4
CCOc1ccc(NC(=O)CNC(=O)c2cn(-c3ccccc3OC)c(=O)c3ccccc23)cc1 | -5 | -2 | 0.65 | -1.9
CCCCNC(=O)c1sc(=S)n2c1[nH]c(=O)c1ccccc12 | 44* | 6 | 1.1 | -3.1
CCCCCCNC(=O)c1c(O)c2cccc3c2n(c1=O)CCC3 | 13 | 5 | -1.2 | 0.12
CC1CCCC(NC(=O)COC(=O)c2ccc(S(=O)(=O)N3CCOCC3)cc2)C1C (configuration not stated) | -9 | -1 | 1.4 | -0.1
O=C(Nc1cccnc1)Nc1ccccc1Cl | 20 | 3 | 0.89 | -0.13
SMILES | PostGolgi ctrl | PostGolgi yeast | PTK2B oligo ant | Cav32 inh
CCOC(=O)CN1C(=O)N[C@@H](c2ccco2)C(C(C)=O)=C1C | nt | nt | nt | 0.6
OCCN1CCN(Cc2cccc(Oc3ccc(Cl)cc3)c2)CC1 | 44* | 4 | 1.4 | -0.075
COc1ccc(OC)c(NC(=O)CS(=O)(=O)Cc2nc(-c3ccccc3C)oc2C)c1 | 23 | -1 | nt | -3.6
Cc1ccc(OC(C)C)c(CN(CCO)CCO)c1 | 7 | -1 | 1 | 0.27
O=C(CN1CCCCC1)N1CCCc2ccccc21 | 4 | -3 | 1 | 0.75
Cc1ccc(C)c2[nH]c(=O)c(CN(CCN3CCCC3)C(=O)Nc3cccc(Cl)c3)cc12 | 6 | -1 | 2.3 | -7.6*
O=C(Nc1c2c(nn1-c1ccc(F)cc1)CSC2)c1ccc(S(=O)(=O)N2CCOCC2)cc1 | 8 | 10 | 0.6 | -5.6*
CCCc1nc2ccccc2[nH]1 | -2 | 0 | 2.2 | 0.58
COc1ccc(CCNC(=O)C2CCCN(Cc3nc(-c4ccccc4C)oc3C)C2)cc1OC (configuration not stated) | -4 | 8 | -0.08 | nt
O=C(c1ccccc1)c1cccc(NC(=O)c2ccc(Br)o2)c1 | -10 | 0 | -2.4 | -3.7*
CCC(Sc1nnnn1-c1ccccc1)C(=O)Nc1nc2ccccc2s1 (configuration not stated) | 44* | 9 | -2.1 | -6.7*
CSc1ncc(Cl)c(C(=O)NCc2ccc3c(c2)OCO3)n1 | 2 | -7 | 1.8 | -0.0002
O=C1CC(C2CCCO2)C(=O)N1Cc1ccccc1 (configuration not stated) | -4 | -8 | 0.48 | nt
CCc1ccc2[nH]c(=O)c(C(c3nnnn3CCOC)N3CCN(c4ccc(F)cc4)CC3)cc2c1 (configuration not stated) | 5 | -1 | 0.37 | -5.7*
CC(/C=N/NC(=O)c1ccncc1)=C\c1ccc(C(C)C)cc1 | 35* | 30* | -2.3 | -1.2
N#Cc1c(N2CCN(C(=O)c3ccccc3Cl)CC2)nc(-c2ccccc2)c2c1CCCC2 | 7 | 3 | -1.1 | nt
Cc1ccc(S(=O)(=O)N2CCN(CC(=O)NC3CCCc4ccccc43)CC2)c(C)c1 (configuration not stated) | 33* | 0 | -0.68 | -2.4
Cn1c(/N=C/c2cc(Cl)ccc2O)nc2ccccc21 | 4 | 3 | nt | -4.8*
COc1ccc(C(=O)Nc2ccc3oc(-c4cccc(Cl)c4)cc(=O)c3c2O)cc1 | nt | nt | nt | -0.73
CCN(CC)c1cc(C)c2cc(NC(=O)CNC(C)=O)ccc2n1 | 33* | 18 | -0.64 | 0.83
C/C=C/C=C/C(=O)N1CC[C@]23c4ccccc4N[C@H]4N(C)c5cccc6c5[C@]42CCN([C@H]6C2OC2(C)C)[C@H]13 (some centres not stated) | nt | nt | nt | -4.5*
O=C(NC1CC2CCCC(C1)N2C(=O)Nc1ccc(Cl)c(C(F)(F)F)c1)C1CC1 (configuration not stated) | 15 | -5 | 1.1 | -5.7*
COc1ccc(-n2c(COc3ccc4ccccc4c3)nnc2SCC(=O)NCc2ccco2)cc1 | 24 | -5 | -1.2 | -6.4*
COc1ccc(C(CC(=O)c2ccc(O)cc2)S(=O)(=O)c2ccc(C)cc2)cc1 (configuration not stated) | 7 | -1 | -0.68 | -0.14
O=C(NCC1CCCO1)C(c1ccc(F)cc1)N(Cc1ccc(F)cc1)C(=O)Cn1nnc(-c2cccs2)n1 (configuration not stated) | nt | nt | -0.18 | -1.6
SMILES | PostGolgi ctrl | PostGolgi yeast | PTK2B oligo ant | Cav32 inh
Cc1ccc(Cl)cc1N1CCN(Cc2nnnn2Cc2ccco2)CC1 | 38* | 4 | 0.09 | -6.7*
O=C(CSc1ncc(C(F)(F)F)cc1Cl)N1CCN(S(=O)(=O)c2ccc(Cl)cc2)CC1 | 16 | -9 | -0.7 | nt
O=C(CCCN1C(=O)C2CCCCN2C1=O)N1CCN(c2ccc([N+](=O)[O-])cc2)CC1 (configuration not stated) | 25 | -3 | 0.88 | 1.7
CCN(c1cccc(C)c1)c1nc2ccsc2c(=O)s1 | 29 | -4 | -0.73 | -0.74
CC1c2[nH]c3ccccc3c2CCN1C(=O)Nc1ccccc1 (configuration not stated) | nt | nt | -1.4 | -12*
c1ccc(-c2nc3ccccn3c2NCc2ccc3c(c2)OCO3)cc1 | 3 | -3 | -0.3 | -4.2*
